This passage reports Potency, activation and activity change, negative = inhibition results from PubChem BioAssay (NCATS).

Assay [1] deals with Rap guanine nucleotide exchange factor 3 (Homo sapiens) (UniProt O95398). Put plainly: Confirmatory qHTS for antagonist of cAMP-regulated guanine nucleotide exchange factor 3 (EPAC1) (AID 1645880). Also: nearly all actives have a fitted effect of over 55% in size. Also: potency is read from the fitted curve at half-maximal effect.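 As to activity, negative = inhibition: plate controls were DMSO only for no effect and full effect of the ATA control for full effect.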 To be noted: EPAC1 Rap1B-BODIPY-GDP exchange, fluorescence; activity, negative = inhibition: at 115 µM (top of the series). An outline of the steps:
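Nucleotide exchange uses 100 nM EPAC1, 250 nM RAP1B-BODIPY-GDP and 50 uM GDP, with compounds in a concentration-titration series. After 5 min at room temperature, fluorescence (480 nm ex/540 nm em) is read every 5 min for 30 min. Data are normalized to control ATA and DMSO.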

Assay [2] has the same target. The experiment in a line: Confirmatory qHTS for agonist of cAMP-regulated guanine nucleotide exchange factor 3 (EPAC1) (AID 1645881). Also: nearly all actives have a fitted effect of over 75% in size. Also: potency is read from the fitted curve at half-maximal effect.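 As to activation: EPAC1 catalysed release of BODIPY-GDP from Rap1B seen as fluorescence loss; 100% = effect of cAMP agonist control.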 For orientation: In qHTS, concentration-response curves come from the screen itself.
Assay [3] deals with Rap guanine nucleotide exchange factor 4 (Homo sapiens) (UniProt Q8WZA2). Put plainly: Confirmatory qHTS for agonist of cAMP-regulated guanine nucleotide exchange factor 4 (EPAC2) (AID 1645884).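 Also: nucleotide exchange releases bodipy-GDP from Rap1 and this lowers its fluorescence; nearly all actives have a fitted effect of over 65% in size.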 Also: potency is read from the fitted curve at half-maximal effect. As to activation: % is scaled to controls: 0 for no effect and ±100 for the full control effect.
Assay [4] concerns the target Rap guanine nucleotide exchange factor 3 (Homo sapiens) (UniProt O95398). Put plainly: Counterscreen qHTS for antagonist of cAMP-regulated guanine nucleotide exchange factor 3 (EPAC1) (AID 1645888).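 Also: fluorescence loss as bound BODIPY-GDP is released from Rap1B; % of control where 0% means no effect.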 The method, boiled down: (§1)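 Rap1B–BODIPY-GDP (250 nM) with 50 uM GDP; compounds pin-transferred to 9.74 nM–152 uM final (activator) or from 7.32 nM upwards (inhibitor). Fluorescence Ex/Em 480/540 nm read at 5 and 30 min, then after adding cAMP or buffer, at room temperature.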
(In general: Counterscreens check selectivity or assay interference.)

Assay [5] shares this target. The experiment in a line: Counterscreen qHTS for agonist of cAMP-regulated guanine nucleotide exchange factor 3 (EPAC1) (AID 1645889). Also: nearly all actives have a fitted effect of over 40% in size. Also: potency is read from the fitted curve at half-maximal effect. As to activation: % of control where 0% means no effect. An outline of the steps:
as §1

The structures appear in SMILES notation. Results filed as inconclusive are left out. Values without a mark were called inactive. Active and inactive are the calls of the source. Calls follow the shape of the dose curve; as a rule, active = well fitted curve in the direction sought with a large enough effect; inconclusive = small, poorly fitted or top-dose-only effect, or another doubt; inactive = no such curve, though single readings can be large; an effect the other way counts as inactive or inconclusive.

Rap guanine nucleotide exchange factor 4 (Homo sapiens), sequence (Q8WZA2 whole entry, looked up): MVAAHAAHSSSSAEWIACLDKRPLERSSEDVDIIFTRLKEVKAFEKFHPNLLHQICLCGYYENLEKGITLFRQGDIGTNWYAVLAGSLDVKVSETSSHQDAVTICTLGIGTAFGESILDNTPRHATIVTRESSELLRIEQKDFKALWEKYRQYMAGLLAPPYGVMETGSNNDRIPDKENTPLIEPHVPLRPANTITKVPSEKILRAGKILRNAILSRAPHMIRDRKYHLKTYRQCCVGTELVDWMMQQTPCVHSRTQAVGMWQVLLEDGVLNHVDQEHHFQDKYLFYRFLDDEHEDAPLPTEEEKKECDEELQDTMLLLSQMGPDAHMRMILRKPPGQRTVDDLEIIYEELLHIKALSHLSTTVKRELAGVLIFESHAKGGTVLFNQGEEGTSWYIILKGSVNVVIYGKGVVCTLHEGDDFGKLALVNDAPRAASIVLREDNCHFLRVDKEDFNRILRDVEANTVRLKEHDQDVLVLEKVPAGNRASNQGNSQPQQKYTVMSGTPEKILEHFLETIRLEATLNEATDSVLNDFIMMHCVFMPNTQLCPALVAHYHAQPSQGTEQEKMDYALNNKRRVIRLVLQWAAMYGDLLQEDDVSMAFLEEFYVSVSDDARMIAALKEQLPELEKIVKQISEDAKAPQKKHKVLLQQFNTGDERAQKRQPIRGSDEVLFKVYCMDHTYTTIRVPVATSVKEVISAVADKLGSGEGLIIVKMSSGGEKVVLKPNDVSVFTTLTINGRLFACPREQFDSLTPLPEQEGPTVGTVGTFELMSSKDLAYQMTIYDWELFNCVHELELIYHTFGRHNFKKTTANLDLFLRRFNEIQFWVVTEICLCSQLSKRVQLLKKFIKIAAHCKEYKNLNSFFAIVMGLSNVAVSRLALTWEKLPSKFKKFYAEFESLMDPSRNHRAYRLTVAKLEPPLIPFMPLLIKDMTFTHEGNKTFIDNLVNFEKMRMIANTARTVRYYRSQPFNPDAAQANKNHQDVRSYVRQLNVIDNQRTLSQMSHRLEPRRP
Rap guanine nucleotide exchange factor 3 (Homo sapiens), sequence (O95398 whole entry, looked up): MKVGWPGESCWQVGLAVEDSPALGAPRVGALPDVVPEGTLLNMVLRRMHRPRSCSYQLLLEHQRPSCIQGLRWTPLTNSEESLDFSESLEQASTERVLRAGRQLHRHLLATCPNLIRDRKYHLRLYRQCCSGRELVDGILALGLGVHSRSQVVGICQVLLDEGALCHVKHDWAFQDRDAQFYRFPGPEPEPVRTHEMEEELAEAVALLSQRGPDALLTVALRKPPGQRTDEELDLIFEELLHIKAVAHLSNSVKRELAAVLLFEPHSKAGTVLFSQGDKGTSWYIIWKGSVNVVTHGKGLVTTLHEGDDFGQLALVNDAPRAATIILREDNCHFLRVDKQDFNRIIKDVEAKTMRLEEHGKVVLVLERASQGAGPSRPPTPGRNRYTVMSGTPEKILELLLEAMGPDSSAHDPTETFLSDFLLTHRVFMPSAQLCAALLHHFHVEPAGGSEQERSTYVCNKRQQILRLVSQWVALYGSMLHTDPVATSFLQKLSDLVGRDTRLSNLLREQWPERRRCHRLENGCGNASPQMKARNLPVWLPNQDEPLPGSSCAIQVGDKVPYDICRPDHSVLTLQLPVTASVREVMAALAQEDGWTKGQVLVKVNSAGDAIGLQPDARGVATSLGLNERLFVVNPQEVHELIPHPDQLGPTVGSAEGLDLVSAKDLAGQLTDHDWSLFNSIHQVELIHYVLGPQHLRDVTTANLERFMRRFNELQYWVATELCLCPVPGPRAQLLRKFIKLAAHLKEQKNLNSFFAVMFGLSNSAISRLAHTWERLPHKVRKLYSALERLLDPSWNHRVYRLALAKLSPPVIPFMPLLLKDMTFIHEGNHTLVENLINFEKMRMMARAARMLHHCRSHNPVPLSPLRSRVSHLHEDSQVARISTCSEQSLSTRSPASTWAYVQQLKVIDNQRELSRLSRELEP

As to `CC1=C(C(=O)OCc2ccccc2)C(c2ccc(Cl)cc2Cl)NC(=O)N1CCCCCC(=O)O` (stereo not given), in assay [1], the Potency is 75.7 µM (active). Besides, the Potency result in assay [2], in assay [3], in assay [4] and in assay [5] was “inactive” throughout.
On to `CCCC(=O)NCCCc1nc2ccccc2n1C`, for which the Potency entry in assay [1], in assay [2], in assay [3], in assay [4] and in assay [5] was “inactive” in each case.
`Cc1cc(C(=O)c2ccc3ccccc3c2)c(C)o1`: the Potency result in assay [1], in assay [2], in assay [3], in assay [4] and in assay [5] was “inactive” throughout.
Regarding `O=C(COc1ccccc1Br)Nc1ccccc1C(F)(F)F`, the Potency entry in assay [1], in assay [2], in assay [3], in assay [4] and in assay [5] was “inactive” throughout.
For `CS/C(Nc1cc(Cl)ccc1Cl)=C(/C#N)C(=O)c1ccco1`, in assay [1], the Potency was 67.5 µM (active). Besides, the Potency result in assay [2], in assay [3], in assay [4] and in assay [5] was “inactive” throughout.
With `Cc1cc(C)c(S(=O)(=O)c2ccccc2C)c(SCC(C)C)n1`, the Potency result in assay [1] and in assay [2] was “inactive” throughout. Further, the activation was 10.6% [at 17.1 µM, percent relative to cAMP agonist control] in assay [3] and -2.44% [at 30.8 µM] in assay [5]. In assay [4], the activity change, negative = inhibition is -9.64% [at 30.8 µM].
As for `CCOC(=O)c1c(NC(=O)/C=C/c2ccc3c(c2)OCO3)sc(C)c1CC`, the Potency entry in assay [1], in assay [2], in assay [3], in assay [4] and in assay [5] was “inactive” throughout.
With `COc1ccc(N2C(=O)CSC2c2cccc(F)c2)c(OC)c1` (stereo not given), the Potency result in assay [1] and in assay [2] was “inactive” each time. In addition, the activation in assay [3] is 2.35% [at 17.1 µM, percent relative to cAMP agonist control]; in assay [5], 1.09% [at 30.8 µM]. Also, the activity change, negative = inhibition in assay [4] is -18.3% [at 30.8 µM].
For `O=C1c2cccc3cccc(c23)N1Cc1cccc(F)c1`, the Potency result in assay [1] and in assay [2] was “inactive” throughout. Besides, the activation was 7.33% [at 17.1 µM, percent relative to cAMP agonist control] in assay [3] and 26.6% [at 30.8 µM] in assay [5]. Also, the activity change, negative = inhibition in assay [4] is -7.63% [at 30.8 µM].
Take `O=S1(=O)[C@H]2CC3O[C@]2(C[C@@H]3c2ccc(F)cc2)CN1Cc1ccc(Cl)cc1`: the Potency result in assay [1], in assay [2], in assay [3], in assay [4] and in assay [5] was “inactive” in each case.
For `O=C1C=C(c2ccccc2Oc2ccccc2)C[C@@H](c2ccc(F)cc2)C1`, the Potency entry in assay [1], in assay [2], in assay [3], in assay [4] and in assay [5] was “inactive” in each case.
With `O=C(O)CN1C(=O)/C(=C\c2cc(Br)ccc2OCc2ccc([N+](=O)[O-])cc2)SC1=S`, in assay [1], the Potency is 30.1 µM (active). For the same compound, the Potency result in assay [2], in assay [3], in assay [4] and in assay [5] was “inactive” each time.
As to `CCCc1cc(=O)oc2cc(C)cc(OCC(=O)N[C@@H](CSCc3ccccc3)C(=O)O)c12`, the Potency result in assay [1], in assay [2], in assay [3], in assay [4] and in assay [5] was “inactive” throughout.
`COCCN(CCOC)Cc1cc(=O)oc2cc(C)c(Cl)cc12`: the Potency result in assay [1], in assay [2], in assay [3], in assay [4] and in assay [5] was “inactive” throughout.
In the case of `Cc1cc(S(=O)(=O)N2CCN(CC(=O)N(C)Cc3ccccc3)CC2)ccc1Br`, the Potency entry in assay [1], in assay [2], in assay [3], in assay [4] and in assay [5] was “inactive” throughout.
Regarding `Cc1c(Cl)cccc1NC(=O)Nc1cccnc1`, the Potency entry in assay [1], in assay [2], in assay [3], in assay [4] and in assay [5] was “inactive” in each case.
For the compound `Cc1ccc(NC(=O)COC(=O)c2ccccc2-c2nc3ccccc3s2)c(C)c1`, the Potency result in assay [1], in assay [2], in assay [3], in assay [4] and in assay [5] was “inactive” each time.
For the compound `O=C(CN1CCCCCC1)Nc1ccccc1Oc1ccccc1`, the Potency result in assay [1], in assay [2], in assay [3], in assay [4] and in assay [5] was “inactive” throughout.
In the case of `O=C(Nc1ccc2nc3n(c(=O)c2c1)CCCCC3)c1c(F)ccc([N+](=O)[O-])c1F`, the Potency in assay [1] is 15.1 µM (active). For the same compound, the Potency result in assay [2], in assay [3], in assay [4] and in assay [5] was “inactive” in each case.
Turning to `O=C(Cc1ccccc1)Nn1c(O)c(/C=C2\C=Nc3ccccc32)sc1=S`, the Potency entry in assay [1] and in assay [4] was “inactive” throughout. Also, the Potency in assay [2] was 112 µM (active); in assay [3] it was 100 µM (active); in assay [5] it was 39.8 µM (active).
Turning to `CC1CCN(c2oc(-c3ccccc3F)nc2C#N)CC1`, the Potency entry in assay [1], in assay [2], in assay [3], in assay [4] and in assay [5] was “inactive” each time.
With `Cc1cc(C)nc(SCC(=O)c2ccc(Cl)cc2)n1`, the Potency entry in assay [1], in assay [2], in assay [3], in assay [4] and in assay [5] was “inactive” in each case.
For `Cc1ncc(CO)c2c1Oc1nc(-c3ccccc3F)nc(SCC(=O)N(C)c3ccccc3)c1C2`, the Potency in assay [1] is 30.1 µM (active). Besides, the Potency result in assay [2], in assay [3], in assay [4] and in assay [5] was “inactive” each time.
Turning to `Cc1cc(/C=C2\SC(=S)NC2=O)c(C)n1-c1ccc(O)cc1`, the Potency in assay [1] was 84.9 µM (active). The Potency result in assay [2], in assay [3], in assay [4] and in assay [5] was “inactive” in each case.
Consider `CC(=O)CCc1oc2ccccc2c1-c1ccccc1`, for which the Potency entry in assay [1] and in assay [2] was “inactive” throughout. The activation in assay [3] was 6.69% [at 17.1 µM, percent relative to cAMP agonist control]; in assay [5], -0.404% [at 30.8 µM]. In addition, the activity change, negative = inhibition in assay [4] is -10.9% [at 30.8 µM].
As to `Cc1cc(C)c(S(=O)(=O)c2ccc(F)cc2)c(C)c1`, the Potency entry in assay [1] and in assay [2] was “inactive” in each case. Also, the activation was 0% [at 17.1 µM, percent relative to cAMP agonist control] in assay [3] and -0.628% [at 30.8 µM] in assay [5]. Further, the activity change, negative = inhibition in assay [4] is -27.6% [at 30.8 µM].
For the compound `O=C(c1ccccc1)C(c1ccccc1)c1ccccc1`, the Potency result in assay [1] and in assay [2] was “inactive” in each case. The activation in assay [3] is 0.697% [at 17.1 µM, percent relative to cAMP agonist control]; in assay [5], 12.8% [at 30.8 µM]. The activity change, negative = inhibition in assay [4] is 2.63% [at 30.8 µM].
Consider `COc1cc2c(cc1OC)C(COc1ccc(F)cc1)N(C(C)=O)CC2` (stereo not given), for which the Potency result in assay [1], in assay [2], in assay [3], in assay [4] and in assay [5] was “inactive” throughout.
Take `COc1ccccc1OCCOc1ccc(/C=C2\C(=N)N3N=C(S(C)(=O)=O)SC3=NC2=O)cc1`: the Potency in assay [1] was 67.5 µM (active). In addition, the Potency entry in assay [2], in assay [3], in assay [4] and in assay [5] was “inactive” each time.
For the compound `Cc1ccc(N2CC(c3nc4ccccc4[nH]3)CC2=O)c(C)c1` (stereo not given), the Potency entry in assay [1], in assay [2], in assay [3], in assay [4] and in assay [5] was “inactive” each time.
With `COc1ccc(C2=CC(=O)OC3(CCCCC3)O2)cc1`, the Potency entry in assay [1] and in assay [2] was “inactive” in each case. In addition, the activation in assay [3] is 5.5% [at 17.1 µM, percent relative to cAMP agonist control]; in assay [5] it was 7.07% [at 30.8 µM]. Besides, the activity change, negative = inhibition in assay [4] was -23.4% [at 30.8 µM].
Turning to `COc1ccc2nc(N3C(=O)C(O)=C(C(=O)c4ccco4)C3c3ccc(C)o3)sc2c1` (stereo not given), in assay [1], the Potency was 26.9 µM (active). Also, the Potency entry in assay [2], in assay [3], in assay [4] and in assay [5] was “inactive” in each case.
In the case of `COc1ccc(N(C(=O)c2snc(C(N)=O)c2N)C(C(=O)NC2CCCC2)c2cccs2)cc1OC` (stereo not given), in assay [1], the Potency was 33.8 µM (active). Moreover, the Potency entry in assay [2], in assay [3], in assay [4] and in assay [5] was “inactive” throughout.
Consider `O=C(N/N=C/c1c(O)n(-c2ccccc2Cl)c(=O)c2ccccc12)C1COc2ccccc2O1` (stereo not given), for which the Potency in assay [1] is 42.6 µM (active). The Potency entry in assay [2], in assay [3], in assay [4] and in assay [5] was “inactive” in each case.
Take `CCCNC(=O)Cn1c(=O)/c(=C/c2ccc(-c3ccc([N+](=O)[O-])cc3)o2)s/c1=C\C(=O)C(C)(C)C`: the values for the Potency in assay [1] and in assay [5] were 37.9 µM (active) and 5.01 µM (active), respectively. For the same compound, the Potency result in assay [2], in assay [3] and in assay [4] was “inactive” in each case.
As for `C=CCn1c(SC(F)F)nc2scc(-c3ccco3)c2c1=O`, the Potency result in assay [1], in assay [2], in assay [3], in assay [4] and in assay [5] was “inactive” in each case.
Regarding `CCCN(CC1CC1)c1cc2c(c3c1ccn3C)C1CCC2C1` (stereo not given), the Potency entry in assay [1], in assay [2], in assay [3], in assay [4] and in assay [5] was “inactive” each time.
